ChEMBL document CHEMBL4513149, “CO-ADD screening of MMV (CH) - MMV compounds” (2021)
Potency and affinity values are given separately.

Experiments:
[1] = tested on: Staphylococcus aureus; details: Concentration 20 uM; ASSAY_TEST Inhibition of Bacterial Growth; detection method Absorption (OD600); MEDIA CAMHB; plate type 384well; NBS; CORNING #3640; time 18 hr
[2] = tested on: Escherichia coli; details: Concentration 20 uM; ASSAY_TEST Inhibition of Bacterial Growth; detection method Absorption (OD600); MEDIA CAMHB; plate type 384well; NBS; CORNING #3640; time 18 hr

Question: With `CN1CCN(c2cc(-c3ccc(F)cc3)nc(-c3ccncc3)n2)CC1` as the molecule, how does the Inhibition [1] read?
Answer: Its Inhibition is 17.93%.

Question: And the Inhibition [2]?
Answer: The Inhibition was -5.05%.

Question: Which results are given for `COC(=O)c1cccc2oc(-c3cccc(OC)c3NC(=O)c3cc(-c4ccccc4)on3)nc12`?
Answer: Inhibition [1]: 11.44%; Inhibition [2]: 4.98%

Question: With `CCc1nc2ccc(C(=O)NCc3ccc4c(c3)OCO4)cn2c1N(C)Cc1cccs1` as the molecule, how does the Inhibition [1] read?
Answer: The Inhibition was 4.69%.

Question: What about the Inhibition [2] of the same molecule?
Answer: The Inhibition was -1.74%.

Question: Which Inhibition [1] does the source give for `O=C(NCc1ccco1)N1CCN(Cc2ccc(Cl)s2)CC1` here?
Answer: Its Inhibition is 6.8%.

Question: And the Inhibition [2]?
Answer: The Inhibition was -3.38%.

Question: What does the source list for `Nc1ncnc2c1c(-c1cnc3ccccc3c1)nn2CC1CCNCC1`?
Answer: Inhibition [1]: 3.94%; Inhibition [2]: -4.76%

Question: What does the source list for `O=C(c1ccc(NCCO)cc1)C1C[C@H]1c1ccc(Cl)cc1` (stereo partly specified)?
Answer: Inhibition [1]: 8.07%; Inhibition [2]: -0.72%

Question: For `CC(C)(C)OC(=O)N1CCN(c2nccc(-c3ccc(-c4ccc(Cl)cc4)s3)n2)CC1`, which Inhibition [1] is on record?
Answer: The Inhibition was 15.85%.

Question: What about the Inhibition [2] of the same molecule?
Answer: Its Inhibition is 9.45%.

Question: What does the source list for `O=C(CN1CCOCC1)Nc1ccc2ncnc(Nc3ccc(OCc4cccc(F)c4)c(Cl)c3)c2c1`?
Answer: Inhibition [1]: 14.97%; Inhibition [2]: 4.06%

Question: For `CC(C)(C)c1cc(C(=O)Nc2cccnc2)cc(C(=O)Nc2cccnc2)c1`, which Inhibition [1] is on record?
Answer: The Inhibition was 15.23%.

Question: What about the Inhibition [2] of the same molecule?
Answer: The Inhibition was 6.88%.

Question: How did the Inhibition [1] turn out when `O=C(Nc1nnc(S)s1)c1cc(Br)ccc1Cl` was run?
Answer: The Inhibition was 0.16%.

Question: And the Inhibition [2]?
Answer: Its Inhibition is 4.27%.

Question: Which results are given for `CN1CCN(S(=O)(=O)c2ccc(-c3ccc4c(Nc5ncc(Cl)cn5)ccnc4c3)cc2)CC1`?
Answer: Inhibition [1]: 23.03%; Inhibition [2]: 2.97%

Question: `CCOc1ccc(OCC(=O)Nc2cc(C)cc(C)c2)cc1` was tested. Which Inhibition [1] did it give?
Answer: The Inhibition was 14.06%.

Question: And the Inhibition [2]?
Answer: Its Inhibition is 3.81%.

Question: How did the Inhibition [1] turn out when `COc1ccc(-c2nn(C(C)C)c3ncnc(N)c23)cc1OC` was run?
Answer: Its Inhibition is 14.97%.

Question: What about the Inhibition [2] of the same molecule?
Answer: The Inhibition was -0.52%.

Question: Which Inhibition [1] does the source give for `Cc1cc(Cl)ccc1NC(=O)CCc1ccc(S(=O)(=O)NCC(C)C)cc1` here?
Answer: The Inhibition was 6.84%.

Question: What about the Inhibition [2] of the same molecule?
Answer: The Inhibition was 9.61%.

Question: Which Inhibition [1] does the source give for `Cc1cc(Cl)c(S(=O)(=O)N2CCCC2)cc1OCC(=O)NC1CCCCC1` here?
Answer: The Inhibition was 7.56%.

Question: What about the Inhibition [2] of the same molecule?
Answer: The Inhibition was 0.73%.

Question: What does the source list for `CNc1cc(C)nc(C2CN(C(=O)c3n[nH]c4ccccc34)CCO2)c1` (stereo unspecified)?
Answer: Inhibition [1]: 17.74%; Inhibition [2]: 10.11%

Question: `O=C(NC1CCCCC1)N1CCN(Cc2ccc3c(c2)OCO3)CC1` was tested. Which Inhibition [1] did it give?
Answer: Its Inhibition is 15.03%.

Question: What about the Inhibition [2] of the same molecule?
Answer: Its Inhibition is 4.44%.

Question: With `c1cc(C2=NCCN2)cc(-c2cc(-c3ccc(C4=NCCN4)cc3)no2)c1` as the molecule, how does the Inhibition [1] read?
Answer: The Inhibition was 5.99%.

Question: What about the Inhibition [2] of the same molecule?
Answer: The Inhibition was 8.18%.

Question: `Cl.Cn1ccnc1CNCCS(=O)(=O)c1cccc(Nc2ccc(-c3cccc(F)c3)cn2)c1` was tested. Which Inhibition [1] did it give?
Answer: The Inhibition was 24.8%.

Question: What about the Inhibition [2] of the same molecule?
Answer: Its Inhibition is 8.19%.

Question: Which Inhibition [1] does the source give for `COc1ccc(Oc2ccc([C@@H](C)N(C)c3ncc4c(N)nc(N)nc4n3)cc2)cc1` here?
Answer: Its Inhibition is 53.21%.

Question: And the Inhibition [2]?
Answer: The Inhibition was 13.92%.

Question: What does the source list for `COc1cccc(-c2cc3c(Nc4cccnc4)nccc3[nH]2)c1`?
Answer: Inhibition [1]: 13.42%; Inhibition [2]: -3.86%

Question: Which results are given for `NS(=O)(=O)c1cccc(-c2ccc3ncc(N4CCOCC4)nc3c2)c1`?
Answer: Inhibition [1]: 16.94%; Inhibition [2]: 14.17%

Question: What does the source list for `CC(=O)N1CCc2cc3nc(C)cc(C)c3cc21`?
Answer: Inhibition [1]: 14.4%; Inhibition [2]: 5.79%

Question: For `O=C(Nc1cccc(Cl)c1)c1cnc(N2CCN(c3ccncc3)CC2)c(Cl)c1`, which Inhibition [1] is on record?
Answer: Its Inhibition is 19.29%.

Question: And the Inhibition [2]?
Answer: Its Inhibition is 6.8%.

Question: Which Inhibition [1] does the source give for `Nc1nccc2ccc(Oc3ccncc3)cc12` here?
Answer: The Inhibition was 12.81%.

Question: And the Inhibition [2]?
Answer: The Inhibition was 7.44%.

Question: Which Inhibition [1] does the source give for `FC(F)(F)c1cc(NCCc2ccccc2)nc(-c2ccccn2)n1` here?
Answer: Its Inhibition is -9.89%.

Question: What about the Inhibition [2] of the same molecule?
Answer: Its Inhibition is -6.09%.

Question: How did the Inhibition [1] turn out when `COc1cc(OC)cc(C(=O)NCC2Cc3cc(Cl)cc(-c4ccncc4)c3O2)c1` (stereo unspecified) was run?
Answer: The Inhibition was 16.01%.

Question: And the Inhibition [2]?
Answer: The Inhibition was 10.63%.

Question: Which results are given for `COc1cc(C(F)(F)F)nc2ccc(C)c(N)c12`?
Answer: Inhibition [1]: 15.64%; Inhibition [2]: 5.11%

Question: `CCn1ncc2c(NC3CCOCC3)c(CNC(=O)c3ccnn3C)c(C)nc21` was tested. Which Inhibition [1] did it give?
Answer: The Inhibition was 5.59%.

Question: And the Inhibition [2]?
Answer: Its Inhibition is 3.03%.

Question: With `Cc1cc(C)nc(-n2nc(C)cc2Nc2ccccc2)n1` as the molecule, how does the Inhibition [1] read?
Answer: Its Inhibition is 9.46%.

Question: What about the Inhibition [2] of the same molecule?
Answer: The Inhibition was 5.87%.

Question: With `O=S(=O)(c1ccc(Cl)cc1)N1CCN(C(=S)NCc2ccco2)CC1` as the molecule, how does the Inhibition [1] read?
Answer: Its Inhibition is 6.19%.

Question: What about the Inhibition [2] of the same molecule?
Answer: Its Inhibition is -1.38%.

Question: Which Inhibition [1] does the source give for `COc1ccc(-c2nnc3ccc(-c4cccc(C(C)C)c4)cn23)cc1OC` here?
Answer: The Inhibition was 5.54%.

Question: What about the Inhibition [2] of the same molecule?
Answer: The Inhibition was 12.18%.

Question: How did the Inhibition [1] turn out when `NCCC(O)C(=O)N[C@@H]1C[C@H](N)[C@@H](OC2O[C@H](CN)[C@@H](O)[C@H](O)[C@H]2O)[C@H](O)C1OC1O[C@H](CO)[C@@H](O)[C@H](N)[C@H]1O.O=S(=O)(O)O.O=S(=O)(O)O` (stereo partly specified) was run?
Answer: Its Inhibition is 14.32%.

Question: What about the Inhibition [2] of the same molecule?
Answer: The Inhibition was 11.24%.
